In the library only some 9.2% were active in any assay of this set; here they are far more common.
USP7 inh = inhibitors of human USP7 deubiquitinase; inhibition, % at 20 µM; AID 1645854, 2021; hit rate 0.3% among 47,000; purified USP7, Ub-rhodamine cleavage fluorescence
USP10 inh = inhibitors of human USP10 deubiquitinase | Ubiquitin carboxyl-terminal hydrolase 10 (Homo sapiens), Q14694 | purified USP10, Ub-rhodamine fluorescence, 60 min | inhibition, % at 20 µM | hit rate 1.1% among 47,000 | AID 1645856, 2021
USP17 inh = inhibitors of human USP17 deubiquitinase; Ubiquitin carboxyl-terminal hydrolase 17-like protein 5 (Homo sapiens), A8MUK1; purified USP17, Ub-rhodamine cleavage fluorescence, 3 h; inhibition, % at 50 µM; hit rate 6.5% among 47,000; AID 1645855, 2021
USP8 block = inhibitors of human USP8 deubiquitinase. purified USP8, Ub-rhodamine cleavage fluorescence, 30 min. inhibition, % at 20 µM. hit rate 4.2% among 47,000
UCHL1 inh = inhibitors of human UCHL1 deubiquitinase; Ubiquitin carboxyl-terminal hydrolase isozyme L1 (Homo sapiens), P09936; purified UCHL1, Ub-rhodamine cleavage fluorescence; inhibition, % at 20 µM; hit rate 0.2% among 47,000; AID 1645859, 2021
OTUD3 block = inhibitors of human OTUD3 deubiquitinase; inhibition, % at 25 µM; AID 1645858, 2021; OTU domain-containing protein 3 (Homo sapiens), Q5T2D3; purified OTUD3, Ub-rhodamine fluorescence, 2 h; hit rate 0.7% among 47,000
Target sequence (Q5T2D3 whole entry, looked up, the tested form may be a part): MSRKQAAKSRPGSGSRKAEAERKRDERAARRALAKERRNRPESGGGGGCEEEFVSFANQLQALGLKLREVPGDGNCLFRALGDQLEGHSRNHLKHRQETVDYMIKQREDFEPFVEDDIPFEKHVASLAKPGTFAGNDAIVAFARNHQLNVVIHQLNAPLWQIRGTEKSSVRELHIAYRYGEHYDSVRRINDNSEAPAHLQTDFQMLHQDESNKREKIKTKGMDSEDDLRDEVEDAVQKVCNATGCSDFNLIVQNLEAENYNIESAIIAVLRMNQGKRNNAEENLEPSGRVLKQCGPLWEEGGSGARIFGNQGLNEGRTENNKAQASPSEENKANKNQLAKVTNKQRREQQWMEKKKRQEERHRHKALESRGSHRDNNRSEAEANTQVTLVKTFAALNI
Each line names hits and unclear results; the compound was inactive in the other large screens. Rule as the data show it: active = inhibition above about 30%; inactive = the rest.

C=C(NC(=O)C(=C)NC(=O)c1csc(-c2ccc3c(n2)-c2csc(n2)-c2csc(n2)C(C(C)C2CO2)NC(=O)C(Cc2ccc(O)cc2)NC(=O)c2csc(n2)C(C(O)c2ccccc2)NC(=O)c2nc(sc2C)C(CC(N)=O)NC(=O)c2csc-3n2)n1)C(=O)O (configuration not stated)	USP17 inh 68
COc1ccc(NC(=O)C2C3C=CC4(O3)C2C(=O)N(CCc2ccccc2)C4C(=O)NC2CCCCC2)cc1 (configuration not stated)	USP17 inh 34.6
Cc1cc(N2CCN(c3ncccn3)CC2)nc2ccc(NC(=O)c3ccncc3)cc12	USP17 inh 71.5
COC1=C(N)C(=O)c2nc(-c3nc(C(=O)O)c(C)c(-c4ccc(O)c(OC)c4O)c3N)ccc2C1=O	USP17 inh 46
Cc1ccc(S(=O)(=O)NC(=O)C(C)Oc2cccc(C)c2)cc1 (configuration not stated)	none
O=c1c(S(=O)(=O)N2CCCCCC2)cccn1Cc1ccccc1	none
Cc1ccc2[nH]c(=O)c(-c3nc4ccc(C)cn4c3NCc3ccc(F)cc3)cc2c1	USP7 inh 51, USP10 inh 47, USP17 inh 76, USP8 block 78
CN1C(=O)COc2cc(-c3noc(C(=O)NCc4ccccn4)n3)ccc21	none
COc1ccccc1Nc1cc(C)nc2nc(-c3ccco3)nn12	USP17 inh 40.8
Cc1ccc(C)c(C(=O)Cn2c(=O)c3c(ncn3CCC(C)C)n(Cc3ccccc3)c2=O)c1	none
COc1ccc2[nH]cc(C(=O)c3ccc(F)cc3)c(=O)c2c1	none
Cc1noc(C)c1-c1ccc(S(=O)(=O)Nc2ccc(C#N)cc2)cc1	USP8 block 31
Cc1cccc(NC(=O)Cn2c(-c3cnccn3)nc(C)c(C)c2=O)c1C	USP17 inh 37.5
CC1(C)C=Cc2cc(O)ccc2O1	USP17 inh 40.4
O=c1ccc(-c2noc(/C=C/c3ccc4c(c3)OCO4)n2)c[nH]1	USP17 inh 47.1
COCC1CN(S(=O)(=O)c2cccc(F)c2)Cc2ccnn2C1 (configuration not stated)	none
Cc1ccc(/C=C/C(=O)Nc2ccc3nc(N4CCN(c5ncccn5)CC4)cc(C)c3c2)cc1	none
Cc1nnc(NCC2COC3(COCCN(Cc4ccccc4)C3)C2)o1 (configuration not stated)	none
Cc1nn(-c2ccc(Cl)cc2)c2[nH]c(=O)c(CNc3ccc4c(c3)OCCO4)cc12	USP8 block 79.7
O=S1(=O)Cc2cnc(N3CCCC3)nc2[C@H]2CN(Cc3ccc(F)cc3)C[C@H]21	none
CCOc1ccccc1NC(=O)Cn1c(=O)n(CCC(=O)NCc2ccc3c(c2)OCO3)c(=O)c2sccc21	USP10 inh 69, USP17 inh 60, USP8 block 54
Cc1ccc2nc(CNc3cccc(Cl)c3)cc(=O)n2c1	USP17 inh 30.5
COc1ccc2c(Cl)c(C(=O)Nc3ccc(S(=O)(=O)N(C)Cc4ccccc4)cc3)sc2c1	USP10 inh 42.1
Cc1cc(C)cc(NC(=O)Cn2cnc(S(=O)(=O)N3CCCC3)c2)c1	none
CCC(=O)Nc1nc2ccc(NC(=O)Cc3ccc(OC)c(OC)c3)cc2s1	USP17 inh 35.6
O=C(Nc1ccccc1Cl)C1Cc2ccccc2CN1C(=O)c1ccccc1 (configuration not stated)	USP8 block 36
Cc1cc2nc(Oc3ccc(Br)cc3F)c3ccccc3n2n1	none
C/C(Nc1ccc2oc(=O)ccc2c1)=C1/C(=O)CC2[C@H]1C2(C)C (some centres not stated)	USP8 block 40.6 (no result: USP17 inh)
COc1ccc(N2C(=O)[C@@H]3[C@H]4c5ccccc5C=CN4C(C(=O)Nc4ccc5c(c4)OCO5)[C@@H]3C2=O)cc1 (some centres not stated)	USP17 inh 64, USP8 block 87
O=C(Nc1nc2ccccc2s1)c1nnn(-c2ccccc2)n1	none
N#Cc1ccccc1NC(=O)c1ccc(Cl)c(S(=O)(=O)N2CCCCCC2)c1	none
NS(=O)(=O)c1ccc(CCNC(=O)CSc2nc3ccccc3c(=O)n2Cc2ccc3c(c2)OCO3)cc1	USP8 block 53
COCCN1[C@H]2CCN(C(=O)C3CCC3)CC[C@@H]2Oc2ccccc2S1(=O)=O	none
Cc1ccc2c(c1)NC(=O)C(C(=O)NCc1ccccc1C)O2 (configuration not stated)	none
CCn1ccc(C(=O)N2CCCn3nc(-c4ccc(OC)cc4)cc3C2)n1	none
CC(C)[C@H](NC(=O)OC(C)(C)C)C(=O)N1CCC(C(=O)NCC2CCC(C(=O)O)CC2)CC1 (some centres not stated)	none (no result: USP17 inh)
CCOc1ccccc1C(=O)NCC(=O)OC(C(=O)c1c[nH]c2ccccc12)c1ccccc1 (configuration not stated)	USP17 inh 53.5
CCn1c(CCc2ccc(NC(=O)c3ccccn3)cc2)nc2ccccc21	none
N#Cc1cc2c([nH]c1=O)CC(c1ccccc1)C/C2=N\Nc1ccccc1 (configuration not stated)	USP8 block 51
COc1cc(N2C[C@H](OCC3CCOCC3)[C@H]3OCCC[C@H]32)ncn1	none
COc1ccc(NC(=O)CCN(c2ccc(C)cc2)S(=O)(=O)c2ccc(C)cc2)cc1Cl	none
CN(Cc1ccc(C(F)(F)F)cc1)C(=O)c1nc2n(n1)-c1ccccc1S(=O)(=O)N2	none
O=S(=O)(Cc1ccc(F)cc1)c1c[nH]c2ccccc12	USP8 block 68
O=c1c2[nH]c3ccc(F)cc3c2ncn1Cc1ccc2c(c1)OCO2	none
CC(C)(C)OC(=O)N[C@@H](Cc1ccccc1)C(=O)NCC1CCC(C(=O)O)CC1 (some centres not stated)	none
Cc1ccc(NS(=O)(=O)c2ccc(-c3c(C)noc3C)cc2)cc1	none
COc1ccc(CNC(=O)CCCN2C(=O)C(c3ccccc3)Oc3cccnc32)cc1 (configuration not stated)	none
COc1ccc(-n2nnc3c(SCC(=O)Nc4cc(C)on4)ncnc32)cc1	USP17 inh 57
c1cncc(-c2cnc3sc(NC4CCCCC4)nn23)c1	USP17 inh 35
CC(C)NC(=O)c1cc2c(nc1N(C)C)CCN(c1ncccn1)CC2	none
COc1cc(O)c2c(O)c3c(cc2c1)CC(C)OC3=O (configuration not stated)	USP17 inh 75.3, OTUD3 block 53.3
CC(C)c1ccc(NC(=O)c2ccc(C3Nc4ccccc4S(=O)(=O)N3)cc2)cc1 (configuration not stated)	USP17 inh 64.8
CCC(C(=O)Nc1cccc2nsnc12)c1ccccc1 (configuration not stated)	USP8 block 37.4
Cc1ccc(NCc2cc(=O)n3cc(C)ccc3n2)c(C)c1	none
CSc1ccccc1C(=O)Nc1sc2c(c1C(N)=O)CCC(C)C2 (configuration not stated)	USP17 inh 80.0
COc1ccc(C(CC(=O)Nc2ccccc2OC)n2cccc2)cc1 (configuration not stated)	none
Fc1cccc(Cn2cc(-c3noc(-c4ccncc4)n3)nn2)c1	USP17 inh 66.5
Cc1cc2nc(Oc3cccc(C(F)(F)F)c3)c3ccccc3n2n1	USP17 inh 35
COc1ccc(CCC(=O)NCC(c2ccc(N(C)C)cc2)N2CCCC2)cc1 (configuration not stated)	none
O=c1ncn(Cc2ccc3c(c2)OCO3)cc1-c1ncc(C(F)(F)F)cc1Cl	USP17 inh 51
CN1C(=O)COc2cc(-c3noc(C(=O)NCc4ccc(F)cc4)n3)ccc21	USP10 inh 54.8, USP17 inh 54.0, USP8 block 40.6
